Reference: PubChem BioAssay
Values joined by “and” are separate entries in the source; they are usually repeats but may differ in a detail not shown here. Equal entries are not always repeated. Active and inactive are the calls of the source. Cut-off read from the data, not from the text of the source, unless noted: active = inhibition above about 80%; inactive = the rest.

Tests used:
[1] = sensitizers of A549 cells to miR-34 induction, primary screen, imaging, A549 dox-inducible miR-34, nuclei and caspase counts (AID 1347080;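 active = compounds whose cell count with miR-34 switched on is under 0.7 times the count with it off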); conditions: A549 miR-34 inducible, Hoechst nuclei count, 48 h
[2] = survival rescue of mitochondrial mutant cells in low glucose, primary screen, MELAS cybrids, Rieske KO mouse fibroblasts, CellTiter-Glo (AID 1508586;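 active = mean z-score across replicates of 1.96 or higher in either the MELAS or the Rieske mutant cell line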;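 note: z relative to plate mean and SD of compound and empty wells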)
[3] = target: NAD(+) hydrolase SARM1 (Homo sapiens) (UniProt Q6SZW1); experiment: SARM1 TIR NADase inhibitors, cell lysate, NAD-Glo luminescence (AID 1508614;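 active = compound whose remaining NAD level is above about 45 nM, limit read from the data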;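 note: higher remaining NAD means stronger inhibition of SARM1 NADase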); conditions: SAM-TIR HEK293T lysate NADase, at 1 µM, stronger effect = higher value
Chain of NAD(+) hydrolase SARM1 (Homo sapiens) (Q6SZW1 whole entry, looked up, the tested form may be a part): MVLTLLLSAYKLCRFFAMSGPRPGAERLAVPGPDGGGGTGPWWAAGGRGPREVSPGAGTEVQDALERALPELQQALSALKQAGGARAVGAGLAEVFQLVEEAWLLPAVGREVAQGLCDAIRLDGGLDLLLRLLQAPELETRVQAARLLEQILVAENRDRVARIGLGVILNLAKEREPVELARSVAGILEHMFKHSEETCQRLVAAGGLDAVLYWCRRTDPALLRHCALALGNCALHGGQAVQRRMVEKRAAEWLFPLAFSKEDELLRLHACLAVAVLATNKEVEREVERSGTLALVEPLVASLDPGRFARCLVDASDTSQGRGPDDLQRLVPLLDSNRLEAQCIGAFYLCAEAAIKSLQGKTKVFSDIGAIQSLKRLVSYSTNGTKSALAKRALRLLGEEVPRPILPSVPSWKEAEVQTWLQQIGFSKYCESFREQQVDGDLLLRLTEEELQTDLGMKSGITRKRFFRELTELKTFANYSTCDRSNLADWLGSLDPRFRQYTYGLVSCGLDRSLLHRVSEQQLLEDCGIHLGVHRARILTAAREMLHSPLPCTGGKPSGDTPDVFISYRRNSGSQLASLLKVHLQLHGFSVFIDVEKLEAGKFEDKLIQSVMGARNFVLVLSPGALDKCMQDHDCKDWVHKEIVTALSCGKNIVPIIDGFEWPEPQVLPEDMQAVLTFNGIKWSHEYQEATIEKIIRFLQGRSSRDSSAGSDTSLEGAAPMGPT

[4] = target: Mitogen-activated protein kinase 7 (Homo sapiens) (UniProt Q13164); experiment: ERK5 transactivation activators in reporter cells, primary screen, cell-based, HTS (AID 1508626;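 active = luciferase signal above three times the same-plate solvent-only control wells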;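 note: luciferase driven by Gal4-ERK5 fusion binding five Gal4 sites before minimal TATA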); conditions: HeLa Gal4-ERK5 transactivation, 18 h, at 5 µM, stronger effect = higher value
Chain of Mitogen-activated protein kinase 7 (Homo sapiens) (Q13164 whole entry, looked up, the tested form may be a part): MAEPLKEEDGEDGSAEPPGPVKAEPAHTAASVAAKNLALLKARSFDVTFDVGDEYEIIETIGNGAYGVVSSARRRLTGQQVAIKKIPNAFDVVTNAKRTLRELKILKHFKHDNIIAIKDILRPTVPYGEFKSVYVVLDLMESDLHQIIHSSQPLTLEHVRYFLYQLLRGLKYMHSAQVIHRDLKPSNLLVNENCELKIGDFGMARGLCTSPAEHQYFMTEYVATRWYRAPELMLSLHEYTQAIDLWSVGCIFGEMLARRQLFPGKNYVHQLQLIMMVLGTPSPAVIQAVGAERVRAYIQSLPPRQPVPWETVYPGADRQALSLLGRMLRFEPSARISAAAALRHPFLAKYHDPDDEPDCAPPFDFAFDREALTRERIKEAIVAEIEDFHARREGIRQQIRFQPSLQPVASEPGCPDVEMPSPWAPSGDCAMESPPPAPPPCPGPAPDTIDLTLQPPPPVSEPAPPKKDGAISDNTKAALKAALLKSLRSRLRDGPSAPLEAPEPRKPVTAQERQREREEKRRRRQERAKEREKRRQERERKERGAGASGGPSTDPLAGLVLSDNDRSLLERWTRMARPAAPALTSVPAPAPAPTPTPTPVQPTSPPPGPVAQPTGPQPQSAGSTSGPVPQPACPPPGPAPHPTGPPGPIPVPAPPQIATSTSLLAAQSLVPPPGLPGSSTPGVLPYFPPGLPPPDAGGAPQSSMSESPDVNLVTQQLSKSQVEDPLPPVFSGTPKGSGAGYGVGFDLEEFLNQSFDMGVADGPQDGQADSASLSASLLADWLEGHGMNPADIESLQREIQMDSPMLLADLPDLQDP

[5] = viability rescue of complex I mutant cybrids, primary screen, cell-based, galactose medium, ATP luminescence (AID 1645843;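 active = z-score of at least 1.8 in each of two replicates, scored against plate mean and spread of sample wells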;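 note: positive z means more ATP and so rescue of galactose-driven cybrid death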); conditions: complex I mutant cybrid cells, 72 h, stronger effect = higher value
[6] = LFS_MB_P medulloblastoma growth inhibition, cell-based, chromothripsis tumors, cisplatin or BGB combos (AID 1671449); conditions: LFS_MB_P medulloblastoma cells;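 note: cells exposed for 96 hours; 0% = vehicle DMSO and 100% = killing by high DMSO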
[7] = HDN33 neuroblastoma growth inhibition, cell-based, chromothripsis tumors, cisplatin or BGB combos (AID 1671450); conditions: HDN33 neuroblastoma cells, stronger effect = higher value;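 note: cells exposed to compound for four days; 0% = vehicle DMSO and 100% = cell killing by high DMSO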
[8] = ICB984 medulloblastoma cell growth inhibition, synergistic combos for chromothripsis tumors, cisplatin or BGB combos (AID 1671451; call rule not given here;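 note: cells exposed for 96 hours before readout; 0% = vehicle DMSO and 100% = killing by high DMSO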); conditions: ICB984 medulloblastoma cells, drug combinations, stronger effect = higher value
[9] = LFS_MB_1R medulloblastoma cell growth inhibition, synergistic combos for chromothripsis tumors, cisplatin or BGB combos (AID 1671452); conditions: LFS_MB_1R medulloblastoma cells, stronger effect = higher value;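 note: cells exposed for 96 hours before readout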
[10] = HTB85 osteosarcoma cell growth inhibition, synergistic combos for chromothripsis tumors, BGB or cisplatin IC20 combos (AID 1671453); conditions: HTB85 osteosarcoma cells, drug combinations, stronger effect = higher value;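 note: cells exposed for 96 hours before readout; 0% = vehicle DMSO and 100% = high DMSO killing control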
[11] = CRL2098 osteosarcoma cell growth inhibition, synergistic combos for chromothripsis tumors, BGB or cisplatin IC20 combos (AID 1671454); conditions: CRL2098 osteosarcoma cells, drug combinations, stronger effect = higher value;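 note: cells exposed for 96 h before readout; 0% = vehicle DMSO and 100% = killing by high DMSO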
[12] = HD-MB03 medulloblastoma cell growth inhibition, synergistic combos for chromothripsis tumors, BGB or cisplatin IC20 combos (AID 1671455; in the data active = inhibition above about 83%;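 note: 0% = vehicle DMSO and 100% = high DMSO as cytotoxic control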); conditions: HD-MB03 medulloblastoma cells, stronger effect = higher value
[13] = stronger effect = lower value, cell number ratio, induced over uninduced
[14] = measured here: relative caspase fold change +Dox/-Dox
[15] = measured here: total cells with miR-34 induction, stronger effect = lower value
[16] = measured here: total cells without miR-34 induction
[17] = MELAS cybrid survival, CellTiter-Glo 48 h, stronger effect = higher value
[18] = Rieske KO mouse fibroblast survival, CellTiter-Glo 72 h
[19] = measured here: combination with BGB IC40, at 0.05 µM

SMILES: CN(C)/N=N/c1nc[nH]c1C(N)=O
- fold change [1, 13]: 0.938 (inactive) and 0.895 (inactive)
- fold change [1, 14]: 1.29 and 2.08
- cell count [1, 15]: 11400 and 9140
- cell count [1, 16]: 12200 and 10200
- z-score [2, 17]: 0.302 (inactive)
- z-score [2, 18]: 0.971
- remaining NAD [3]: 10 nM (inactive)
- luciferase signal [4]: 28 AU (inactive)
- z-score [5]: -1.27 (inactive)
- inhibition ([6]; at 0.5 µM, stronger effect = higher value): -23.9% (inactive) and -10.4% (inactive)
- inhibition ([6]; measured here: combination with BGB IC20, at 0.005 µM): 22.6% and -26.8%
- inhibition ([6]; measured here: combination with BGB IC40, at 0.005 µM): -4.64% and -12.1%
- inhibition [6, 19]: 6.08% and -27.5%
- inhibition ([6]; measured here: combination with cisplatin, at 0.5 µM, stronger effect = higher value): -35.1% and -31.1%
- inhibition ([6]; measured here: combination with cisplatin, at 5 µM, stronger effect = higher value): -14.4% and -39%
- inhibition ([7]; BGB combo, at 5 µM): 18.6% and -37%
- inhibition ([7]; at 0.5 µM): 0.39% (inactive) and -45.8% (inactive)
- inhibition ([7]; cisplatin combo, at 5 µM): 25.6% and -37.1%
- inhibition ([7]; measured here: with BGB IC20 combination, at 0.5 µM): -1.18% and -51%
- inhibition ([7]; measured here: with cisplatin IC20 combination, at 0.5 µM): -5.95% and -47.5%
- inhibition ([7]; single agent, at 5 µM): 47.2% and 2.95%
- inhibition ([8]; BGB IC20 combo, at 0.005 µM): 0.732% and 6.78%
- inhibition ([8]; BGB IC40 combo, at 0.005 µM): -12.9% and -11.7%
- inhibition ([8]; BGB IC40 combo, at 0.05 µM): 12.2% and -40.2%
- inhibition ([8]; at 0.5 µM): -9.82% (inactive) and -15.2% (inactive)
- inhibition ([8]; cisplatin combo, at 0.05 µM): 9.76% and -45.2%
- inhibition ([8]; cisplatin combo, at 0.5 µM): -14.5% and -8.2%
- inhibition ([8]; cisplatin combo, at 5 µM): -16% and -22.9%
- inhibition ([8]; measured here: 5 uM single agent, at 5 µM): -26.7% and -20.4%
- inhibition ([9]; at 0.5 µM): -6.85% (inactive) and -29.4% (inactive)
- inhibition [9, 19]: -7.35% and -52.3%
- inhibition ([9]; measured here: combination with cisplatin, at 0.5 µM): 9.4% and -47.7%
- inhibition ([9]; measured here: combination with cisplatin, at 5 µM): 3.18% and -94.1%
- inhibition ([10]; at 0.5 µM): -1.95% (inactive) and -35.1% (inactive)
- inhibition ([10]; measured here: with BGB IC20, at 0.5 µM): 3.62% and -33.2%
- inhibition ([10]; measured here: with BGB IC20, at 5 µM): -31.2% and -31.5%
- inhibition ([10]; measured here: with cisplatin IC20, at 0.5 µM): -17.3% and -45.8%
- inhibition ([10]; measured here: with cisplatin IC20, at 5 µM): -16% and -61.7%
- inhibition ([10]; single agent, at 5 µM): -8.44% and -20.4%
- inhibition ([11]; at 0.5 µM): -3.56% (inactive) and -92.1% (inactive)
- inhibition ([11]; measured here: combination with BGB at IC20, at 0.5 µM): -50.1% and -47.1%
- inhibition ([11]; measured here: combination with cisplatin at IC20, at 0.5 µM): 34.4% and -173%
- inhibition ([12]; at 0.5 µM): 0.8% (inactive) and -6.95% (inactive)
- inhibition ([12]; measured here: combo with BGB at IC20, at 0.5 µM): 4.98% and -8.86%
- inhibition ([12]; measured here: combo with cisplatin at IC20, at 0.5 µM): -6.17% and -0.723%

SMILES: CC1(C)O[C@@H]2C[C@H]3[C@@H]4CCC5=CC(=O)CC[C@]5(C)[C@@]4(F)[C@@H](O)C[C@]3(C)[C@]2(C(=O)CCl)O1
- fold change [1, 13]: 0.774 (inactive)
- fold change [1, 14]: 1.34
- cell count [1, 15]: 5550
- cell count [1, 16]: 7170
- z-score [2, 17]: 0.0233 (inactive)
- z-score [2, 18]: 1.13
- luciferase signal [4]: 112 AU (inactive)

SMILES: CC(C(=O)O)c1ccc(C(=O)c2cccs2)cc1 (configuration not stated)
- fold change [1, 13]: 0.842 (inactive) and 0.947 (inactive) and 0.9 (inactive)
- fold change [1, 14]: 1.16 and 0.84 and 2.46
- cell count [1, 15]: 9210 and 7840 and 11900
- cell count [1, 16]: 10900 and 8270 and 13200
- z-score [2, 17]: 0.0275 (inactive) and 0.475 (inactive)
- z-score [2, 18]: -0.115 and -0.0807
- luciferase signal [4]: 92 AU (inactive)

SMILES: CC(=O)Nc1ccc(OCC(O)CNC(C)C)cc1 (configuration not stated)
- fold change [1, 13]: 0.852 (inactive) and 0.959 (inactive)
- fold change [1, 14]: 1.35 and 1.11
- cell count [1, 15]: 8450 and 10300
- cell count [1, 16]: 9920 and 10700
- z-score [2, 17]: 0.00127 (inactive) and -0.285 (inactive)
- z-score [2, 18]: -0.287 and 0.516
- luciferase signal [4]: 24 AU (inactive)
- z-score [5]: 0.68 (inactive)
